Results filed as inconclusive are left out. The source holds several records for some structures; these can differ, active in one and inactive in another. Calls of active or inactive are those of the source. Rule for the calls, unless noted: active = hit-call score of the fitted dose curve at least 0.9, where 1 is the maximum; inactive = score below 0.9.
Legend:
[1] = target: Hepatocyte nuclear factor 6 (Homo sapiens) (UniProt Q9UBC0); experiment: ATG_HNF6_CIS: Attagene CIS-FACTORIAL HepG2 Assay for human Hepatocyte Nuclear Factor 6 (HNF6) (AID 2282952); settings: HepG2 Attagene cis-factorial HNF6 reporter transcription; actives raise or lower the signal
Outline: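 Multiplexed mRNA reporter assay in transfected HepG2; 24 h dosing; RT-PCR plus capillary electrophoresis fluorescence; DMSO-referenced bidirectional curve fitting.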

[2] = target: Heat shock factor protein 1 (Homo sapiens) (UniProt Q00613); experiment: ATG_HSE_CIS: Attagene CIS-FACTORIAL HepG2 Assay for human Heat Shock Transcription Factor 1 (HSE) (AID 2282953); settings: HepG2 HSE cis-reporter, Attagene RNA transcription; actives raise or lower the signal
Outline: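 Read-out: fluorescence of reporter-specific RT-PCR fragments separated by capillary electrophoresis. HepG2 carrying transfected cis-element reporter units; 24 h dosing; activity fitted in both directions relative to DMSO baseline.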

[3] = ATG_PBREM_CIS: Attagene CIS-FACTORIAL HepG2 Assay for human Phenobarbital-responsive Enhancer Module (PBREM) (AID 2282955); settings: HepG2 PBREM cis-reporter, Attagene multiplexed transcription; actives raise or lower the signal
Outline: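 After a 24 h incubation with test chemical, transfected HepG2 cells yield total RNA; reporter-specific RT-PCR products are fluorescently labelled, HpaI-digested and resolved by capillary electrophoresis against ROX size standards.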

[4] = target: Paired box protein Pax-6 (Homo sapiens) (UniProt P26367); experiment: ATG_Pax6_CIS: Attagene CIS-FACTORIAL HepG2 Assay for human Paired Box 6 (PAX6) (AID 2282956); settings: HepG2 CIS-FACTORIAL PAX6 reporter transcription, RNA readout; actives raise or lower the signal
Outline: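 After twenty-four hours of chemical exposure, transfected HepG2 cells are harvested for RNA. Cis-promoter reporter transcripts are amplified, fluorescently labelled and sized by capillary electrophoresis, with gain and loss of signal scored against DMSO.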

[5] = ATG_PXRE_CIS: Attagene CIS-FACTORIAL HepG2 Assay for human Pregnane X Receptor Element (PXRE) (AID 2282957); settings: HepG2 Attagene CIS-FACTORIAL PXRE reporter, mRNA; actives raise or lower the signal
Outline: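 Cells: HepG2, transiently transfected reporter units under cis promoter control. Exposure: 24 h. Detection: reporter mRNA via RT-PCR/CE fluorescence; bidirectional fitting, DMSO-referenced.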

[6] = ATG_RORE_CIS: Attagene CIS-FACTORIAL HepG2 Assay for human RAR-related Orphan Receptor Element (RORE) (AID 2282959); settings: HepG2 Attagene cis-factorial RORE reporter, mRNA; actives raise or lower the signal
Outline: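 Fluorescence intensity of reporter-specific cDNA fragments, separated by capillary electrophoresis, gives the signal. Source: HepG2 liver cells transiently transfected with cis-element reporters and exposed 24 h; DMSO-normalized bidirectional fit.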

[7] = ATG_Sox_CIS: Attagene CIS-FACTORIAL HepG2 Assay for human SRY-box transcription factor (SOX) (AID 2282960); settings: HepG2 Attagene cis-factorial SOX reporter, mRNA; actives raise or lower the signal
Outline: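 After 24 h of chemical treatment, transfected HepG2 reporter cells are lysed for total RNA. Transcript levels come from RT-PCR with labelled primer extension and capillary electrophoresis, analysed bidirectionally versus DMSO.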

[8] = target: Transcription factor Sp1 (Homo sapiens) (UniProt P08047); experiment: ATG_Sp1_CIS: Attagene CIS-FACTORIAL HepG2 Assay for human Specificity Protein 1 (Sp1) (AID 2282961); settings: HepG2 Sp1 cis-reporter transcription, actives raise or lower the signal
Outline: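 Sp1-driven reporter mRNA, read as capillary electrophoresis fluorescence after RT-PCR, in transiently transfected HepG2 cells dosed for 24 h; signal change in either direction relative to DMSO.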

[9] = ATG_SREBP_CIS: Attagene CIS-FACTORIAL HepG2 Assay for human Sterol Regulatory Element Binding (SREBP) (AID 2282962); settings: HepG2 Attagene cis-factorial SREBP reporter, mRNA; actives raise or lower the signal
Outline: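 Twenty-four hours after chemical dosing of transfected HepG2 cultures, reporter RNA was converted to cDNA, amplified, end-labelled with 6-FAM and resolved by capillary electrophoresis. Responses were fitted relative to DMSO.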

[10] = target: Signal transducer and activator of transcription 3 (Homo sapiens) (UniProt P40763); experiment: ATG_STAT3_CIS: Attagene CIS-FACTORIAL HepG2 Assay for human Signal Transducer and Activator of Transcription 3 (STAT3) (AID 2282963); settings: HepG2, Attagene cis-factorial STAT3 reporter transcription; actives raise or lower the signal
Outline: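 After a 24 h compound incubation, total RNA from MRTU-transfected HepG2 cells was converted to cDNA and reporter sequences PCR-amplified, labelled and profiled by capillary electrophoresis. Gain and loss of signal were referenced to DMSO.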

[11] = ATG_TCF_b_cat_CIS: Attagene CIS-FACTORIAL HepG2 Assay for human T-Cell-Factor with beta-catenin (TCF/b-cat) (AID 2282965); settings: HepG2 TCF/beta-catenin cis-reporter transcription, actives raise or lower the signal
Outline: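 Measured: reporter mRNA in HepG2 transiently transfected with cis-promoter reporter units, 24 h after chemical addition. Fitting was bidirectional, DMSO as negative control.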

[12] = ATG_TAL_CIS: Attagene CIS-FACTORIAL HepG2 Assay for human TAL Basal Promoter (AID 2282966); settings: HepG2 Attagene cis-factorial TAL promoter reporter; actives raise or lower the signal;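 note: background control endpoint measuring basal TAL promoter reporter mRNA not a specific factor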
Outline: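 RT-PCR plus capillary electrophoresis quantifies reporter mRNA induction in transiently transfected HepG2 cells after 24 h chemical treatment. DMSO serves as negative control and baseline for bidirectional fitting.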

[13] = ATG_TGFb_CIS: Attagene CIS-FACTORIAL HepG2 Assay for human Transforming Growth Factor (TGF) (AID 2282967); settings: HepG2 Attagene CIS TGFb reporter, mRNA transcription; actives raise or lower the signal
Outline: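 Readout: fluorescently labeled reporter cDNA fragments resolved by capillary electrophoresis after RT-PCR. Transfected HepG2 cells dosed for 24 h; endogenous TF activity at TGFB1-linked cis element; gain or loss fitted relative to DMSO.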

[14] = ATG_VDRE_CIS: Attagene CIS-FACTORIAL HepG2 Assay for human Vitamin D Receptor Element (VDRE) (AID 2282968); settings: HepG2 VDRE cis-reporter transcription, actives raise or lower the signal
Outline: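 In transiently transfected HepG2 liver cells, gain or loss of reporter mRNA after 24 h exposure is scored relative to DMSO, using fluorescence detection by capillary electrophoresis of RT-PCR products.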

[15] = ATG_MRE_CIS: Attagene CIS-FACTORIAL HepG2 Assay for human Metal Responsive Element (MRE) (AID 2282954); settings: HepG2 MRE cis-reporter transcription, Attagene multiplex; actives raise or lower the signal
Outline: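 After a 24 h chemical exposure, transiently transfected HepG2 cells yield RNA whose reporter sequences are amplified, FAM-labelled and sized by capillary electrophoresis. Curves are fitted bidirectionally relative to DMSO.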

[16] = ATG_PPRE_CIS: Attagene CIS-FACTORIAL HepG2 Assay for human Peroxisome Proliferator-activated Response Element (PPRE) (AID 2282958); settings: HepG2 PPRE cis-element reporter, Attagene transcription factor profiling; actives raise or lower the signal
Outline: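 Multiplexed reporter transcription units under cis-regulatory promoters were transfected into HepG2 cells to capture endogenous factor activity. A 24 h incubation preceded RNA isolation and fluorescent RT-PCR fragment analysis.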

[17] = ATG_TA_CIS: Attagene CIS-FACTORIAL HepG2 Assay for human TA Basal Promoter (AID 2282964); settings: HepG2 Attagene CIS-factorial TA basal promoter reporter; actives raise or lower the signal
Outline: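 Transfected HepG2, 24 h compound exposure; RNA → RT-PCR → FAM primer extension → HpaI cut → CE fluorescence. Gain/loss-of-signal fitted against DMSO negative control. Background-control readout.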

[18] = target: Nuclear receptor subfamily 1 group I member 3 (Homo sapiens) (UniProt Q14994); experiment: ATG_CAR_TRANS: Attagene TRANS-FACTORIAL HepG2 Assay for human Constitutive Androstane Receptor (CAR) (AID 2282969; active = hit-call score of the fitted dose curve at least 0.9, where 1 is the maximum;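 note: activators raise reporter mRNA above DMSO so AC50 marks induction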); settings: HepG2 Attagene TRANS-FACTORIAL CAR reporter
Outline: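 Readout is reporter mRNA induction, quantified by fluorescent primer extension and capillary electrophoresis after RT-PCR. Cells were HepG2 transiently carrying chimeric NR-Gal4 constructs with GAL4-UAS reporters, treated for 24 h; activity scored upward from DMSO.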

[19] = target: Estrogen receptor (Homo sapiens) (UniProt P03372); experiment: ATG_ERa_TRANS: Attagene TRANS-FACTORIAL HepG2 Assay for human Estrogen Receptor alpha (ERa) (AID 2282970; active = hit-call score of the fitted dose curve at least 0.9, where 1 is the maximum); settings: HepG2 Attagene TRANS ERa GAL4 reporter, mRNA
Outline: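 Cells: HepG2, transiently transfected. Construct: GAL4-UAS reporter units regulated by exogenous NR-Gal4 chimeras. Time: 24 h. Detection: reporter mRNA by RT-PCR, capillary electrophoresis, fluorescence. Baseline: DMSO, upward fitting.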

Measured: AC50

Heat shock factor protein 1 (Homo sapiens), sequence (Q00613 whole entry, looked up, the tested form may be a part): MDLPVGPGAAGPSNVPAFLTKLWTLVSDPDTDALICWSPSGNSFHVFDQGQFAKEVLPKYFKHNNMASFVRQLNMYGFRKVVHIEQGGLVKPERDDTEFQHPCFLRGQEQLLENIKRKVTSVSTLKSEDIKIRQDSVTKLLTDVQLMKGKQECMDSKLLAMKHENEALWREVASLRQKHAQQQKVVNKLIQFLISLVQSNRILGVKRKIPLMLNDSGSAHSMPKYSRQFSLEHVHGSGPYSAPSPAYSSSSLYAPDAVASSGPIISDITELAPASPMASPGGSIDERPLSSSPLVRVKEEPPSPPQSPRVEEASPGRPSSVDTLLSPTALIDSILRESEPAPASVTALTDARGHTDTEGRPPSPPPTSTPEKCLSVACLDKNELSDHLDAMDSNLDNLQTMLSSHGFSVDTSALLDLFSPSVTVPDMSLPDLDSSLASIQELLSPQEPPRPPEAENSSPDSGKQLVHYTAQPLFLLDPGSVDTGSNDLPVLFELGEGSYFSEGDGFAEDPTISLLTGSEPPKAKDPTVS
Signal transducer and activator of transcription 3 (Homo sapiens), sequence (P40763 whole entry, looked up): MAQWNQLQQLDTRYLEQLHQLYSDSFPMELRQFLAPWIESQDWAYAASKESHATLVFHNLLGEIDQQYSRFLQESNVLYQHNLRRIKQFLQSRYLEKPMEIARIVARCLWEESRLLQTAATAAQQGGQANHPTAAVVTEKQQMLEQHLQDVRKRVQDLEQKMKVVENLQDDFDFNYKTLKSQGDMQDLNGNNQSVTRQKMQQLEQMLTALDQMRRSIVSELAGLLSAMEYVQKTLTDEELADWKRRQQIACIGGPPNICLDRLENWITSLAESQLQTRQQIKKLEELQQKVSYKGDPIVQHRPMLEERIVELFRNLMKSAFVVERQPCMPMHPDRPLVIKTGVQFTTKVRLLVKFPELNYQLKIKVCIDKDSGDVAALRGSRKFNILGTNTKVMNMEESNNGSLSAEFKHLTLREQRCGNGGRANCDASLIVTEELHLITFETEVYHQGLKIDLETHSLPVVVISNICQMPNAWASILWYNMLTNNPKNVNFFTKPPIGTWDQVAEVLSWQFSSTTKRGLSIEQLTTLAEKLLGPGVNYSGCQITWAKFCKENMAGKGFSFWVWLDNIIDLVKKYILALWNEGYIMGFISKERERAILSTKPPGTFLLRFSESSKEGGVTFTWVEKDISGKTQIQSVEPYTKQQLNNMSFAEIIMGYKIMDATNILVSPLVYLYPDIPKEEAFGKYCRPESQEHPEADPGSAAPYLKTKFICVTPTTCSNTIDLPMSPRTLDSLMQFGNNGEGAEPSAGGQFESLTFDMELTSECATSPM
Hepatocyte nuclear factor 6 (Homo sapiens), sequence (Q9UBC0 whole entry, looked up): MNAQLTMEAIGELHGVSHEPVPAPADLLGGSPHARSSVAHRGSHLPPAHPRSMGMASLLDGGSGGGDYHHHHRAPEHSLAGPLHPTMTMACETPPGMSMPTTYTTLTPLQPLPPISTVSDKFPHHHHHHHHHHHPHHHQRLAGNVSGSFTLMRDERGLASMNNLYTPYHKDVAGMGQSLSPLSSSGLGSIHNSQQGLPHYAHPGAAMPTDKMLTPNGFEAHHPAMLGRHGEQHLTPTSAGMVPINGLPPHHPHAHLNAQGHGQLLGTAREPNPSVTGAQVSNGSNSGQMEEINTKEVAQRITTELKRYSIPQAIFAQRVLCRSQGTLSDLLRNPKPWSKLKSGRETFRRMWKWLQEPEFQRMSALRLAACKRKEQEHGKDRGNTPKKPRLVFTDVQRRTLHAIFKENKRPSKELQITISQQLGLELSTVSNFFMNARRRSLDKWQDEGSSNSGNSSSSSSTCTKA
Transcription factor Sp1 (Homo sapiens), sequence (P08047 whole entry, looked up): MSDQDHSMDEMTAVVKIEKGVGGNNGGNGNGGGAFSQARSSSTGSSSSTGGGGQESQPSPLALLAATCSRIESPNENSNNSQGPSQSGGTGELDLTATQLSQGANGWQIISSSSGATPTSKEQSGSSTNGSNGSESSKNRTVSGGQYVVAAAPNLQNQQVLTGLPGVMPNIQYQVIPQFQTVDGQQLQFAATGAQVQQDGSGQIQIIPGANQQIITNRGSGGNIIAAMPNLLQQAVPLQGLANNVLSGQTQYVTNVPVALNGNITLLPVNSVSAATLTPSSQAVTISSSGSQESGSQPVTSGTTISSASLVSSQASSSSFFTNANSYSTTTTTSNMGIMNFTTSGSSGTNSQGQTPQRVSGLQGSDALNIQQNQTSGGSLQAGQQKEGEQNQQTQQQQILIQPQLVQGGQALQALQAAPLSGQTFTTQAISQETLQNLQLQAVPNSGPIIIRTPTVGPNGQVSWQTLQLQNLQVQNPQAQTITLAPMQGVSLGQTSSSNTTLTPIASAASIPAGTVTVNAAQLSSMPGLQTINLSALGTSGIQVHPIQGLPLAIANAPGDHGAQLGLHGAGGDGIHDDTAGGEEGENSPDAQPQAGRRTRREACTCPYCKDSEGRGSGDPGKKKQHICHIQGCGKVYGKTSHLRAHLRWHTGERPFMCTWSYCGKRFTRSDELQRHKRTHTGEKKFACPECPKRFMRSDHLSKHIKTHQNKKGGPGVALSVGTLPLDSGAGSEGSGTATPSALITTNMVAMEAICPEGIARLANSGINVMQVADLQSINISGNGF
Paired box protein Pax-6 (Homo sapiens), sequence (P26367 whole entry, looked up): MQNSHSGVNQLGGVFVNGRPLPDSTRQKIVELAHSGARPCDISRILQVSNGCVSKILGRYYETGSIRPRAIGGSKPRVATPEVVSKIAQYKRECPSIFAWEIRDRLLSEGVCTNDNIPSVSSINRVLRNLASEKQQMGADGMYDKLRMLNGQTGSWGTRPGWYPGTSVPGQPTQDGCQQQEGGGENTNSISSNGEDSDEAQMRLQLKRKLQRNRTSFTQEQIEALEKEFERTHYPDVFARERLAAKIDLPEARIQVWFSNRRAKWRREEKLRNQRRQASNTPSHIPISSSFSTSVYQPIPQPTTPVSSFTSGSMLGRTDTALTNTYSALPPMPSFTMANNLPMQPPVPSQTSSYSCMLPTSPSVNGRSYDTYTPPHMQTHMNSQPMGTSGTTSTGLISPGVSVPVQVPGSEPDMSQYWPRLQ
Nuclear receptor subfamily 1 group I member 3 (Homo sapiens), sequence (Q14994 whole entry, looked up, the tested form may be a part): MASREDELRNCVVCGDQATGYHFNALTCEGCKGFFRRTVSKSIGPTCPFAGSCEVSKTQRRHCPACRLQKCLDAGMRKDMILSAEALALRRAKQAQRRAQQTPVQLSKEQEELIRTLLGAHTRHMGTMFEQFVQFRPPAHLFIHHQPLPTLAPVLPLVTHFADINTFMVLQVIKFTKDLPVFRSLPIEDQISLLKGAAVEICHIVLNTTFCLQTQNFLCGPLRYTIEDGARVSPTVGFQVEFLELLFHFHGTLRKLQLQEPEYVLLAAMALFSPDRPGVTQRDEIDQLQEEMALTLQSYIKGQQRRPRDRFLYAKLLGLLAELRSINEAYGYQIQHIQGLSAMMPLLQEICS
Estrogen receptor (Homo sapiens), sequence (P03372 whole entry, looked up, the tested form may be a part): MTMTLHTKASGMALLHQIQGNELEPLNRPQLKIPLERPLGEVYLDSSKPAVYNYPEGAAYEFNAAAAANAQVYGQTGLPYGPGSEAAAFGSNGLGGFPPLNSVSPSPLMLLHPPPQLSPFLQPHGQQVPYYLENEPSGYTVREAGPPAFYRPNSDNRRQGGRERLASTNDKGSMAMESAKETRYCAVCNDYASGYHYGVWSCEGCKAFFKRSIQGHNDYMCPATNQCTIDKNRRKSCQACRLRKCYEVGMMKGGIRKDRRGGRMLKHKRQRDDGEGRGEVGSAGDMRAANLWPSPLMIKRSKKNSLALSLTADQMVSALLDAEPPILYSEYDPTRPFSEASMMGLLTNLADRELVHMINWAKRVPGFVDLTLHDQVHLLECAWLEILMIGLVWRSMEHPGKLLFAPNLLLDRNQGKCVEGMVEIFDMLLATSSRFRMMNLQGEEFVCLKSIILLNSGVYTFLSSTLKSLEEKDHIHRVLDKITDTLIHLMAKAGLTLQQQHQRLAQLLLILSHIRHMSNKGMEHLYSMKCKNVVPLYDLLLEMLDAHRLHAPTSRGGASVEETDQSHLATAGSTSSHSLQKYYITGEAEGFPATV

CC(C)C(C)(N)C#N (configuration not stated)
active: [5] 26 µM
not listed: [15] | [16] | [17] | [18] | [19]
inactive: all other assays above

CC[N+](CC)(CC)CC
active: [13] 1.07 µM
inactive: [1] | [2] | [15] | [3] | [5] | [16] | [6] | [7] | [8] | [9] | [10] | [11] | [12] | [13] | [14]

C#CCO
not listed: [4] | [10] | [19]
inactive: all other assays above

CCN(N=O)C(N)=O
not listed: [3] | [17] | [18]
inactive: all other assays above

O=C(CCl)NCO
active: [13] 0.765 µM
not listed: [17] | [18] | [19]
inactive: all other assays above

Brc1ccc(Oc2c(Br)cc(Br)cc2Br)c(Br)c1
not listed: [4] | [10] | [14] | [18] | [19]
inactive: all other assays above
